VCAM1 TNFa pot: enhances TNF alpha induced VCAM1 expression in HUVEC. HUVEC TNFa-stimulated VCAM-1 immunofluorescence, high-content imaging; scaled per plate to unstimulated/TNFa-only wells. activation, % at 2 µM. actives 0.19% (n = 93,000);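 active means activation above the screen mean plus 3 SD, with well images confirming the hit on visual review, cut at about 28% in these data, passing the limit was not always enough; inconclusive means activation above that limit but images do not confirm it; inactive means activation not above that limit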;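 further: signal is the number of cytoplasmic VCAM-1 stained grains per positive cell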
VCAM1 pot conf: potentiators of TNFa-induced VCAM1 expression, confirmation, imaging, HUVEC, triplicate retest; 230 tested, under 10 active; activation, % at 2 µM; shares compounds with VCAM1 TNFa pot; HUVEC TNFa-stimulated VCAM-1 immunofluorescence imaging; AID 1034;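 active means activation above 30% in triplicate retests at 2 µM, then confirmed by visual review of the well images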
Numbers stand for hits; i = inactive; ? = inconclusive. The entries come from a sample that favours hits as a whole.

SMILES | VCAM1 TNFa pot | others
COc1ccc(Oc2cc(NC(=O)c3nn(C)cc3[N+](=O)[O-])cc([N+](=O)[O-])c2)cc1 | i
Cc1ccc2cccc(OC(=O)N3CCCC3)c2n1 | ? | VCAM1 pot conf=i
CC(=NCCN1CCCCC1)c1c(O)[nH]c(=O)[nH]c1=O | i
Cc1sc2nc(COC(=O)Cc3ccccc3)[nH]c(=O)c2c1C | i
CC12CCCCC1N(O)CN2O (stereo not drawn) | i
CNP1(NC)=NC(C(F)(F)F)=NC(C(F)(F)F)=N1 | i
C=CCOC(=O)C1=C(C)OC(N)=C(C#N)C12C(=O)N(CN1CCOCC1)c1ccccc12 (stereo not drawn) | i
CN1CCc2nc3sc(C(=O)NC(C)(C)C)c(N)c3cc2C1 | i
Cc1ccc(S(=O)(=O)N(C)CCCC(=O)N2CCN(c3ccccn3)CC2)cc1 | 81 | VCAM1 pot conf=i
CSc1ccc(CNC2CN3CCC2CC3)cc1 (stereo not drawn) | i
